Molecules are shown by their SMILES. Active and inactive are the calls of the source. Calls follow the shape of the dose curve; as a rule, active = well fitted curve in the direction sought with a large enough effect in the repeat runs; inconclusive = weak or mixed curves; inactive = flat fitted curve, though single readings scatter.
% is scaled to controls: 0 for no effect and ±100 for the full control effect.

A short description of this assay: qHTS assay to test for compound auto fluorescence at 460 nm (blue) in HEK293 cells (AID 720678). Conditions: blue autofluorescence 405/460 nm; series mostly up to 91.3 µM; fluorescence, % of triamterene: at the top concentration. An excerpt: National Center for Advancing Translational Sciences [NCATS]
NIH Chemical Genomics Center [NCGC]
U.S. Environmental Protection Agency [EPA]
National Institutes of Environmental Health Sciences [NIEHS]
National Toxicology Program [NTP]
U.S. Food and Drug Administration [FDA]
Compound auto fluorescence often interferes with screening of the compound library against various biological targets and signaling pathways. Some of these compounds may have fluorophoric properties. Such properties may interfere with the assay outputs resulting in false positives and/or negatives. To decrease such complications and ensure the compound activities are relevant in terms of biological response, the Tox21 10K compound library was screened for auto fluorescence.
From the fluorophores used as reporter signals in our screening assays, the auto fluorescence equivalencies of compounds against three fluorophores have been evaluated: Triamterene, Fluorescein and Rose Bengal sodium for blue, green and red fluorescence, respectively. The fluorescence intensities were measured using Excitation/Emission wavelengths at 405/460nm, 485/535nm and 540/590nm for blue, green and red labels, respectively. This assay includes the blue fluorescence data.
Tox21 Assay Protocol Summary:
2,000 HEK293 cells in 5 uL of culture medium containing 10% dialyzed FBS per well were dispensed into black wall/clear bottom 1536-well plates using a Multidrop Combi Dispenser (Thermo Scientific). The assay plates were incubated for 4-5 hr at 37C to allow cell attachment to the well bottom, followed by the transfer of 23 nL compound or DMSO vehicle by a pintool work station (Kalypsys, San Diego, CA). After the assay plates were incubated overnight at 37C and 5% CO2, fluorescence intensities in the assay plates were measured by an Envision (PerkinElmer, Shelton, CT) plate reader using three labels for measuring blue, green and red fluorescence at […] 460, 535 and 590nm respectively.
A general note: In qHTS, concentration-response curves come from the screen itself.
With `Cc1ccc(Cl)c(Nc2ccccc2C(=O)O)c1Cl`, the “fluorescence, % of triamterene” value is -0.249% [at 46 µM] (inactive). Consider `Brc1cc(Br)c(Oc2cc(Br)c(Br)cc2Br)cc1Br`, for which the “fluorescence, % of triamterene” value is -0.0028% [at 46 µM] (inactive).

`COc1ccccc1Oc1c(NS(=O)(=O)c2ccc(C(C)(C)C)cc2)nc(-c2ncccn2)nc1OCCO`: the “fluorescence, % of triamterene” value is -0.0072% [at 46 µM] (inactive). Still for that read-out and setting: with `CC(=O)N/N=C/c1ccc([N+](=O)[O-])o1` the figure was 1.31% [at 46 µM] (inactive); with `Cc1ccc(OC(=O)c2ccccc2O)cc1`, 0.124% (inactive); with `Cc1cccc(N(C)C(=S)Oc2ccc3c(c2)CCC3)c1`, -0.0534% [at 46 µM] (inactive). Take `C[C@@H](O[C@H]1OCCN(Cc2n[nH]c(=O)[nH]2)[C@H]1c1ccc(F)cc1)c1cc(C(F)(F)F)cc(C(F)(F)F)c1`: the “fluorescence, % of triamterene” value is 0.0303% [at 46 µM] (inactive). In the case of `O=C(CCCN1CC=C(n2c(=O)[nH]c3ccccc32)CC1)c1ccc(F)cc1`, the “fluorescence, % of triamterene” value is 0.173% [at 46 µM] (inactive). Consider `Cc1cc(O)ccc1O`, for which the “fluorescence, % of triamterene” value was 0.0585% (inactive).

Turning to `CCCCC(CC)CN` (stereo not given), the “fluorescence, % of triamterene” value was 0.0697% [at 95.7 µM] (inactive). With `CN1C(=O)c2ccccc2C1=O`, the “fluorescence, % of triamterene” value is -0.28% (inactive).

Consider `CC(CCC(=O)O)C(=O)O` (stereo not given), for which the “fluorescence, % of triamterene” value was -0.013% (inactive).

As to `O[C@@H]1CO[C@H]2[C@@H]1OC[C@@H]2O`, the “fluorescence, % of triamterene” value was 0.0044% [at 46 µM] (inactive).

As for `Nc1ncnc2c1ncn2[C@H]1CC[C@@H](CO)O1`, the Potency entry was “inactive”. On to `CCCCCCCCCCC(=O)O`, for which the “fluorescence, % of triamterene” value was -0.145% [at 95.7 µM] (inactive). Take `CCC1(CO)COCOC1`: the “fluorescence, % of triamterene” value was 0.0595% (inactive). `COc1cc(C(=O)NC2CCN(C)CC2)ccc1Nc1ncc2c(n1)N(C1CCCC1)CC(F)(F)C(=O)N2C`: the “fluorescence, % of triamterene” value was 0.1% (inactive). Same read-out and setting: the same measure for `C[C@@]12CCC[C@H]1[C@@H]1CC[C@H]3C[C@@H](O)CC[C@]3(C)[C@H]1CC2`: -0.0876% [at 46 µM] (inactive); for `Oc1cccc(Nc2ccccc2)c1`: -0.0695% [at 95.7 µM] (inactive); for `CCCCCC[C@@H](O)C/C=C\CCCCCCCC(=O)OCC(O)CO` (stereo not given in full): -0.052% (inactive). On the same count and under the same terms, the same measure for `CC(C)Nc1cccnc1N1CCN(C(=O)c2cc3cc(NS(C)(=O)=O)ccc3[nH]2)CC1`: 0.0003% [at 46 µM] (inactive). The same measure, in the same setting: with `CC(C)(c1ccccc1)c1ccccc1` the figure was 0.0488% (inactive); with `CC[C@]1(O)C[C@H]2CN(CCc3c([nH]c4ccccc34)[C@@](C(=O)OC)(c3cc4c(cc3OC)N(C=O)[C@H]3[C@@](O)(C(=O)OC)[C@H](OC(C)=O)[C@]5(CC)C=CCN6CC[C@]43[C@@H]65)C2)C1`, 0.0239% [at 46 µM] (inactive). As to `CN(C)CCC=C1c2ccccc2C=Cc2ccccc21`, the “fluorescence, % of triamterene” value is 0.0342% [at 46 µM] (inactive).

Consider `O=c1cc(-c2ccccc2)oc2ccc3ccccc3c12`, for which the “fluorescence, % of triamterene” value is -0.158% (inactive).

As to `O=c1[nH]ncc2ccccc12`, the “fluorescence, % of triamterene” value was -0.0564% (inactive). Consider `CN1C(=O)OC(C)(C)C1=O`, for which the Potency entry is “inactive”. For the compound `O=C=Nc1cccc(C(F)(F)F)c1`, the “fluorescence, % of triamterene” value was -0.0437% (inactive). `CC(C)=CCC1C(=O)N(c2ccccc2)N(c2ccccc2)C1=O`: the “fluorescence, % of triamterene” value was -0.288% [at 46 µM] (inactive). Take `CC(C)=CCC/C(C)=C/CC/C(C)=C/CCC(=O)OC/C=C(\C)CCC=C(C)C`: the “fluorescence, % of triamterene” value was -0.0367% [at 46 µM] (inactive).

On to `CCCCCCCCN`, for which the “fluorescence, % of triamterene” value is -0.0773% (inactive). Regarding `O=[N+]([O-])c1ccc(O/N=C/c2cc(Br)c(O)c(Br)c2)c([N+](=O)[O-])c1`, the “fluorescence, % of triamterene” value was -0.184% (inactive). In the case of `O=C1c2ccccc2C(=O)C1c1ccc(Br)cc1`, the “fluorescence, % of triamterene” value is 0.0132% [at 46 µM] (inactive).

Consider `CCOC(C)=O`, for which the Potency entry is “inactive”. In the case of `CCCCCC#CC(=O)OC`, the “fluorescence, % of triamterene” value was -0.192% (inactive).

For the compound `CN1C[C@H](C(=O)N[C@]2(C)O[C@@]3(O)[C@@H]4CCCN4C(=O)[C@H](Cc4ccccc4)N3C2=O)C[C@@H]2c3cccc4[nH]cc(c34)C[C@H]21`, the “fluorescence, % of triamterene” value was 1.39% [at 46 µM] (inactive). Take `CC(C)C=O`: the “fluorescence, % of triamterene” value is -0.137% [at 95.7 µM] (inactive). Take `Oc1c(I)cc(I)c2cccnc12`: the “fluorescence, % of triamterene” value is 0.0662% [at 46 µM] (inactive). In the case of `CCC(C)COC(C)=O` (stereo not given), the “fluorescence, % of triamterene” value was 7.61% (inactive). `CN1CCCC(CC2c3ccccc3Sc3ccccc32)C1` (stereo not given): the fluorescence, % of triamterene was 0.136% [at 18.6 µM] (inactive).
